In ChEMBL document CHEMBL4513216, “Probing the Open Global Health Chemical Diversity Library for Multistage-Active Starting Points for Next-Generation Antimalarials” (ACS Infect Dis, 2020):
In all, about 69,000 compounds went through this assay and about 8,600 (12%) showed an effect of 50% or more. What follows is part of a selection rich in strong results, with near analogues and random picks from the rest.

system: Plasmodium berghei; experiment: Screen against P. berghei liver stage (PbLuc), transformed with Luciferase, at 10uM; assay type: functional, HepG2; conditions: tested at 10 uM

| Structure (SMILES) | INHIBITION [%] |
| --- | --- |
| CCC(CNC(=O)c1ccccc1OC)N1CCc2ccccc2C1 (stereo not drawn) | 63.3 |
| Cn1cc(I)c(C(=O)NC2CCCCC2)n1 | 25.4 |
| CCN(Cc1c(C)nn(CC)c1C)S(=O)(=O)c1cnn(C)c1 | 11.8 |
| CC(C)n1cc(CN2CCCN(C(=O)CC3CCCCC3)CC2)cn1 | 4.71 |
| Cc1cc(C)nc(N2CCC(c3cccc(CCC(=O)O)n3)CC2)n1 | 4.13 |
| c1cnc(N2CCc3onc(CN4CCCC4)c3C2)cn1 | 37.5 |
| CC(c1ccccc1)N1CCC(NC(=O)CCc2ccsc2)CC1 (stereo not drawn) | 4.22 |
| CCCc1n[nH]c(=O)n1[C@@H](CC)c1ccccc1 | 3.38 |
| c1ccc(N2CCOC3(CCCN(c4nncs4)C3)C2)nc1 (stereo not drawn) | 3.95 |
| COC(=O)CNC(=O)c1ccn(-c2ccc(Cl)c(Cl)c2)n1 | 51.6 |
| O[C@@]1(CNCC2(Cn3ccnc3)CC2)CCCN2CCCC[C@@H]21 | -6.39 |
| Cc1cnn(CC2CCCN2Cc2coc(-c3ccc(F)cc3)n2)c1 (stereo not drawn) | 69.7 |
| Cc1cnn(CC(C)NCc2nc(-c3cccnc3)no2)c1 (stereo not drawn) | 15.1 |
| CC(C)c1nn(C)c(Cl)c1CNCc1ccc2c(c1)OCCO2 | 1.5 |
| CN(C)C(=O)CN1CC[C@H]2CN(S(C)(=O)=O)C[C@@H]2C1=O | -41.8 |
| CSc1[nH]c(=O)c(C(=O)N2CCCC2C2CCCC2)cc1C#N (stereo not drawn) | 0.672 |
| O=C(NC1(c2nnn(CCO)n2)CCCC1)c1ccccc1 | -16.2 |

| Structure (SMILES) | INHIBITION [%] |
| --- | --- |
| CC(=O)N1CCC2(C1)c1ccccc1S(=O)(=O)N2Cc1ccccc1 (stereo not drawn) | 6.72 |
| CC(C)n1c(=O)[nH]c2cn(-c3ccc(F)cc3)c(=O)n21 | 3.16 |
| Cn1ccc(CN2CCC3(CC2)CC(Nc2ccccn2)CO3)n1 (stereo not drawn) | 37.9 |
| O=C1CCCN1Cc1nnc(SCc2ccc3c(c2)CCC3)o1 | 13.2 |
| CCS(=O)(=O)N1Cc2ccccc2CC1C(=O)OCc1c(C)noc1C (stereo not drawn) | -16.3 |
| O=C(O)c1cnc2c(Br)cccc2c1O | 27.5 |
| Cc1cnn(CC(=O)N2CCC(Nc3ccc(C)nn3)CC2)c1 | 39.95 |
| CCCOc1ccc(CC2=NC(C)(CO)CO2)cc1 (stereo not drawn) | 58.3 |
| Cc1noc(C)c1CN1C[C@H](OCc2ccncc2)[C@H]2OCCC[C@H]21 | -10.3 |
| Cc1ccc(CN2CCC3(CCC3NC(=O)c3ccn(C)c3)CC2)s1 (stereo not drawn) | -6.39 |
| O=C(c1ccco1)N1C[C@H]2CCCN(Cc3nccs3)[C@H]2C1 | 1.71 |
| CC(C)COC(=O)N1CCN(C(=O)c2ccc3nccn3c2)CC1 | 50.1 |
| O=C(NC1CCCC1)[C@@H]1C[C@@H]2CCN(Cc3ccoc3)C[C@H]2O1 | 54.8 |
| Cc1noc(CCCC(=O)N2CCCC2c2ccsc2)n1 (stereo not drawn) | 0.914 |
| CCS(=O)(=O)N1CCC(NC(=O)c2ccccc2O)CC1 | -33.32 |
| CCCc1nn(Cc2csc(C(C)C)n2)c(=O)o1 | 29.4 |
